Test results taken from PubChem BioAssay AID1159580 (chemical genetic matrix, 2015).
“And” between values parts separate entries of the source, which are not always exact repeats. Equal values may be shown once. Out of some 5,500 compounds screened, about 2,000 (36%) were called active. Another 18% or so got no clear call; they are omitted. Cut-off read from the data, not from the text of the source: active = normalized growth mostly below about 0.91 (no sharp cut-off); inconclusive = no clear call, values can overlap the other calls; inactive = mostly above about 0.92. The list shows a part of the results.

Experiment: chemical genetic growth profiling, strain panel (AID 1159580);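 note: tested at 20 µM; growth read once vehicle control cultures reached saturation at 30 °C; 1 = growth at the plate median or of vehicle wells; lower values mean less growth of the strain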
Conditions: S. cerevisiae deletion strains, growth OD

Measured: normalized growth

c1ccc2c(c1)CCCC2C1=NCCN1 (centres undefined)
inactive: locus YAL013W, strain DEP1, active compounds read low 1.01 and 1 | locus YAL021C, strain ccr4, active compounds read low 1.02 | locus YAL026C, strain drs2, active compounds read low 1.02 | locus YAL030W, strain snc1, active compounds read low 1.02 | locus YAL040C, strain CLN3, active compounds read low 1.05 | locus YBL061C, strain skt5, active compounds read low 1.02 | locus YBR009C, strain hhf1, active compounds read low 1.03 | locus YBR021W, strain FUR4, active compounds read low 1.05 | locus YBR023C, strain chs3, active compounds read low 1.02 | locus YBR171W, strain sec66, active compounds read low 1.03 | locus YBR229C, strain ROT2, active compounds read low 1.01 | locus YBR231C, strain swc5, active compounds read low 1.02 | locus YBR279W, strain paf1, active compounds read low 1.01 | locus YCL011C, strain gbp2, active compounds read low 1.02 | locus YCL016C, strain dcc1, active compounds read low 1.02 | locus YCL029C, strain bik1, active compounds read low 0.995 | locus YCL061C, strain MRC1 (second series), active compounds read low 1.01 | locus YCL069W, strain vba3, active compounds read low 1.02 | locus YCR088W, strain abp1, active compounds read low 1.02 | locus YDL005C, strain med2, active compounds read low 1.02 | locus YDL035C, strain GPR1, active compounds read low 1.02 | locus YDL040C, strain nat1, active compounds read low 1.02 | locus YDL074C, strain BRE1, active compounds read low 1.01 | locus YDL101C, strain DUN1, active compounds read low 1.01 | locus YDL134C, strain PPH21, active compounds read low 1.01 | locus YDL185W, strain tfp1, active compounds read low 0.993 | locus YDL192W, strain arf1, active compounds read low 1 | locus YDR001C, strain nth1, active compounds read low 1.01 | locus YDR069C, strain doa4, active compounds read low 1 | locus YDR101C, strain arx1, active compounds read low 0.995 | locus YDR137W, strain rgp1, active compounds read low 1.03 | locus YDR150W, strain NUM1, active compounds read low 1.01 | locus YDR159W, strain sac3, active compounds read low 1.02 | locus YDR162C, strain NBP2, active compounds read low 1.02 | locus YDR195W, strain ref2 1.01 | locus YDR297W, strain sur2, active compounds read low 1.03 | locus YDR318W, strain mcm21, active compounds read low 1.01 | locus YDR334W, strain swr1, active compounds read low 1.02 | locus YDR335W, strain msn5, active compounds read low 1.03 | locus YDR363W, strain ESC2, active compounds read low 1.02 | locus YDR388W, active compounds read low 1.01 | locus YDR392W, strain spt3, active compounds read low 1.03 | locus YDR502C, strain sam2, active compounds read low 0.991 | locus YEL003W, strain gim4, active compounds read low 1.02 | locus YEL037C, strain rad23, active compounds read low 1.03 | locus YEL061C, strain CIN8 (second series), active compounds read low 1.02 | locus YEL061C, strain CIN8, active compounds read low 1.01 | locus YER002W, strain NOP16, active compounds read low 0.992 | locus YER015W, strain faa2, active compounds read low 1.02 | locus YER016W, strain bim1, active compounds read low 1.03 | locus YER110C, active compounds read low 1.01 | locus YER111C, strain swi4, active compounds read low 1.03 | locus YER155C, strain BEM2 (second series), active compounds read low 1.04 | locus YER155C, strain BEM2, active compounds read low 1.01 | locus YER167W, strain BCK2, active compounds read low 1.01 | locus YFR010W, strain ubp6, active compounds read low 1.01 | locus YGL078C, strain dbp3, active compounds read low 0.989 | locus YGL086W, strain mad1, active compounds read low 0.998 | locus YGL167C, strain pmr1, active compounds read low 1.04 | locus YGL173C, strain kem1, active compounds read low 1.02 | locus YGL227W, strain vid30, active compounds read low 1.03 | locus YGL240W, strain doc1, active compounds read low 1.03 | locus YGL248W, strain PDE1, active compounds read low 1.01 | locus YGL253W, strain hxk2, active compounds read low 1.03 | locus YGR135W, strain pre9, active compounds read low 0.987 | locus YGR229C, strain SMI1, active compounds read low 1.02 and 1.03 | locus YGR252W, strain gcn5, active compounds read low 0.971 | locus YHR013C, strain ard1, active compounds read low 1.05 | locus YHR027C, strain rpn1, active compounds read low 1.01 | locus YHR030C, strain SLT2, active compounds read low 1.01 and 0.988 | locus YHR079C, strain IRE1 (second series), active compounds read low 1.01 | locus YHR079C, strain IRE1, active compounds read low 0.976 | locus YHR094C, strain hxt1, active compounds read low 1 | locus YHR129C, strain ARP1, active compounds read low 1.01 | locus YHR142W, strain chs7, active compounds read low 1.02 | locus YHR200W, strain rpn10, active compounds read low 0.997 | locus YIL066C, strain RNR3, active compounds read low 1.01 | locus YIL073C, strain SPO22, active compounds read low 1.02 | locus YIL125W, strain kgd1, active compounds read low 0.958 | locus YIR030C, strain dcg1, active compounds read low 0.999 | locus YJL092W, strain hpr5, active compounds read low 1.02 | locus YJL095W, strain BCK1 (second series), active compounds read low 1.02 | locus YJL095W, strain BCK1, active compounds read low 1 and 0.971 | locus YJL115W, strain asf1, active compounds read low 1.01 | locus YJL129C, strain trk1, active compounds read low 1.02 | locus YJL134W, strain LCB3, active compounds read low 1.01 | locus YJL154C, strain vps35, active compounds read low 1.02 | locus YJL164C, strain tpk1, active compounds read low 1.02 | locus YJL166W, strain qcr8, active compounds read low 1.02 | locus YJL168C, strain set2, active compounds read low 1 | locus YJL187C, strain SWE1 (second series), active compounds read low 1.02 | locus YJR043C, strain POL32, active compounds read low 1.01 | locus YJR066W, strain TOR1, active compounds read low 0.945 | locus YJR075W, strain HOC1, active compounds read low 1.01 and 0.998
